Screening data: PubChem BioAssay, Paczesny and Yang Labs, IUPUI and University of Michigan
The full list was thinned out, with hits kept by preference.
ST2 IL33 inh = IL1RL1 inhibition | Q01638 | AlphaLISA ST2-Fc/biotin-IL-33 interaction, 1 h | inhibition, % for hits at 17 µM | 78,000 compounds, 2.3% hits | AID 1259354; in the data active means inhibition above about 30%
Target sequence (Q01638 whole entry, looked up): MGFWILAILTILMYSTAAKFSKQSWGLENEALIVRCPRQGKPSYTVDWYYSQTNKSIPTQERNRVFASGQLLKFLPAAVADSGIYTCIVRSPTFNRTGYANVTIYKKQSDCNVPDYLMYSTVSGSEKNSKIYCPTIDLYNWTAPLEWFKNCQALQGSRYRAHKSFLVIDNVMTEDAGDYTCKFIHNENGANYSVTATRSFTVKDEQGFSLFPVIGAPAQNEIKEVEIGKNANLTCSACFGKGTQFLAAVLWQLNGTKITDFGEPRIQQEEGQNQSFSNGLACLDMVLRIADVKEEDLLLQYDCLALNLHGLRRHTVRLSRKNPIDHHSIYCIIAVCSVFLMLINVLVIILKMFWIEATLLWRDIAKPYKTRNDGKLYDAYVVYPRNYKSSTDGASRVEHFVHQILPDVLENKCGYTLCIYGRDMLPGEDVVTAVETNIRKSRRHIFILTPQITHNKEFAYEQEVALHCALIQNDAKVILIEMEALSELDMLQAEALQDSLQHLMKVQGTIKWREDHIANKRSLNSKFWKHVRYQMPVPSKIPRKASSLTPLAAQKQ
Starred values were filed as active, the others as inactive; i = inactive.

SMILES | ST2 IL33 inh
COc1ccccc1N1CCN(Cc2cccc(Cl)c2)CC1 | i
CN(C)Cc1ccccc1-c1ccc2n(c1=O)C[C@H]1C[C@@H]2CN(C(=O)c2ccccc2)C1 | i
O=c1cccc2n1C[C@H]1C[C@@H]2CN(C[C@H]2CN3CC[C@H]2C[C@@H]3CNC(=S)Nc2ccccc2)C1 | i
Cc1cccc(NC(c2ccc(N(C)C)cc2)c2ccc3ccc(C)nc3c2O)n1 (configuration not stated) | 44%*
COc1ccc(CN2CCN(C)CC2)c(OC)c1C | i
N#CC1=C(N)Oc2n[nH]c(C(F)(F)F)c2C1c1ccc(F)cc1 (configuration not stated) | i
Cc1ccccc1CN1CCN(c2ccc([N+](=O)[O-])cc2)CC1 | 36%*
CN1CCN(C[C@H]2CN3CC[C@H]2C[C@@H]3CNC(=O)c2ccc(C(F)(F)F)cc2)CC1 | i
Cc1ccccc1N1CCN(Cc2ccc(Cl)cc2)CC1 | i
O=[N+]([O-])c1ccc(N2CCN(Cc3ccc(O)cc3)CC2)cc1 | i
COc1ccc(-c2cc([C@H]3CN4CC[C@H]3C[C@@H]4CNC(=O)NC3CCCCC3)n(C)n2)cc1OC | i
CCN(CC)C[C@H]1CN2CC[C@H]1C[C@@H]2CNC(=O)Nc1ccsc1 | i
N#CC1=C(N)Oc2c(c(=O)oc3ccccc23)C1c1ccc(F)cc1 (configuration not stated) | i
CC1CN(c2ccccc2[N+](=O)[O-])CC(C)N1 (configuration not stated) | i
Cc1c(CCN)c2ccccc2n1Cc1ccccc1 | i
N#Cc1cccc(-c2ccc3n(c2=O)C[C@H]2C[C@@H]3CN(C(=O)NC3CCCCC3)C2)c1 | i
CC1CCN(C[C@H]2CN3CC[C@H]2C[C@@H]3CNC(=S)NCCN2CCOCC2)CC1 | i
O=[N+]([O-])c1cc(F)c(N2CCCCC2)cc1Br | 42%*
O=S(=O)(NC[C@H]1C[C@@H]2CCN1C[C@@H]2CN1CCN(c2ccccc2)CC1)c1ccccc1 | i
COc1ccc(C2N(c3ccccn3)C(=O)C3CCCN32)cc1 (configuration not stated) | i
CCNC(=O)NC[C@H]1C[C@@H]2CCN1C[C@@H]2c1cc(-c2cccs2)nn1C | i
COc1ccc(-c2cc([C@H]3CN4CC[C@H]3C[C@@H]4CNC(=O)NC(C)C)n(C)n2)cc1OC | i
O=[N+]([O-])c1ccc(N2CCN(Cc3ccc(F)c(Br)c3)CC2)cc1 | 31%*
Clc1ccc(CN2CCN(c3ccccc3)CC2)c(Cl)c1 | 91%*
CCOc1ccccc1N1CCN(Cc2ccccc2C)CC1 | i
SMILES | ST2 IL33 inh
CN(C)C(=O)c1ccc(-c2cccc3c2CCNC3)nc1 | i
C#C[C@H]1CN2CC[C@H]1C[C@@H]2CNC(=S)NC1CC1 | i
COCc1ncc(CN2CCN(C)C3(CCN(C)CC3)C2)cn1 | i
CC[C@H]1CN2CC[C@H]1C[C@@H]2COC(=O)Nc1ccc(Oc2ccccc2)cc1 | i
Cc1ccc(S(=O)(=O)NC[C@H]2C[C@@H]3CCN2C[C@@H]3CN2CCN(c3ccccc3)CC2)cc1 | 33%*
NC(Cc1cc(O)c(O)cc1O)C(=O)O (configuration not stated) | 95%*
O=c1c2ccccc2nc(Cc2ccccc2)n1-c1ccccc1 | i
CN1CCc2nc(N)c(C#N)c(-c3ccc(Br)cc3)c2C1 | 34%*
COc1ccc2c(CCN)c[nH]c2c1 | i
Cc1ccccc1CN1CCN(c2cccc(Cl)c2)CC1 | i
O=C1NC(=O)C2(C(=O)N1)C(c1cccs1)NC(=O)NC2c1cccs1 (configuration not stated) | i
Cc1c(CCN)c2ccccc2n1-c1ccccc1 | 37%*
CN(CCc1ccccn1)C[C@H]1CN2CC[C@H]1C[C@@H]2CNS(C)(=O)=O | i
CCOC(=O)c1nc2ccccc2c(=O)n1-c1ccc(Br)c(C)c1 | i
COCCNC(=S)NC[C@H]1C[C@@H]2CCN1C[C@@H]2CN(C)CCc1ccccn1 | i
O=C(c1ccncc1)N1C[C@@H]2C[C@H](C1)c1ccc(-c3ccc(Cl)cc3)c(=O)n1C2 | i
Nc1c2c(nc3ccccc13)CCCCC2 | i
O=[N+]([O-])c1ccc(N2CCN(Cc3ccc(Cl)cc3)CC2)cc1 | i
O=C1NC(=O)C(CCc2ccncc2)(CCc2ccncc2)C(=O)N1c1ccccc1 | i
Cc1ccc(C(CN)CC(=O)O)cc1 (configuration not stated) | i
O=C(Nc1ccccc1)Nc1ccc2n(c1=O)C[C@H]1C[C@@H]2CN(C(=O)c2cccnc2)C1 | i
COc1ccccc1[C@@H]1CN(C(=O)Cn2nccc2C)[C@@H]2C3CCN(CC3)[C@@H]21 | i
CCc1ccc(CN2CCN(c3ccccc3OC)CC2)cc1 | 97%*
Cc1cccc(N=Cc2c(C)nn(-c3ccccc3)c2[Se])c1 | i
COc1ccc(CCNC2CCC(C)C2)cc1 (configuration not stated) | 50%*
SMILES | ST2 IL33 inh
CCN1C(=O)NC(=O)/C(=C\c2cn(CC(=O)N3CCCC3)c3ccccc23)C1=O | i
Nc1cc2nc3ccccc3nc2cc1O | 56%*
O=C(Nc1ccc2n(c1=O)C[C@H]1C[C@@H]2CN(C(=O)c2ccccc2)C1)C1CCCCC1 | i
Cc1cccc(CN2CCN(c3ccc([N+](=O)[O-])cc3)CC2)c1 | 42%*
CCN(CC)C(=O)c1ccc2c(c1)C1C=CCC1C(C(=O)O)N2 (configuration not stated) | 60%*
Cn1cc(C=C2C(=O)NC(=O)NC2=O)c2ccccc21 | 35%*
Fc1ccc(CN2CCN(c3ccccc3Cl)CC2)cc1 | i
COc1ccc(N=Cc2cc3c(cc2O)OC(N)=C(C#N)C3c2ccco2)cc1 (configuration not stated) | 30%*
Cc1c(C(=O)N2CC[C@@H]3CC[C@H](C2)N3C)cnn1-c1ccccn1 | i
CC(C)CNC(=S)NC[C@H]1C[C@@H]2CCN1C[C@@H]2c1cc(C2CCCC2)nn1C | i
O=C(c1cccc2ccnn12)N1C[C@@H]2C[C@H](C1)c1cccc(=O)n1C2 | i
Cn1nc(-c2ccco2)cc1[C@H]1CN2CC[C@H]1C[C@@H]2CNC(=O)CCCC(=O)O | i
O=C(c1ccccc1)C1CCCN(Cc2nc(-c3cccs3)no2)C1 (configuration not stated) | i
COc1ccc(CN2CCN(c3ccc(F)cc3)CC2)c(OC)c1 | i
O=c1c2ccccc2nc(/C=C/c2ccc(F)cc2)n1-c1ccccc1 | i
CCN1CCN(Cc2cccc(C)c2)CC1 | i
COc1ccc(-c2cc([C@H]3CN4CC[C@H]3C[C@@H]4CNC(=S)Nc3ccc(Cl)cc3)n(C)n2)cc1OC | i
O=[N+]([O-])c1ccc(CN2CCN(c3ccc(Cl)cc3)CC2)cc1 | i
Cc1ccc(-n2c(C)nc3ccc(I)cc3c2=O)c([N+](=O)[O-])c1 | i
O=[N+]([O-])c1ccc(N2CCN(Cc3cccc(Br)c3)CC2)cc1 | 32%*
O=C(CNS(=O)(=O)c1cccs1)N1CC2CC(C1)c1cccc(=O)n1C2 (configuration not stated) | i
COc1ccc(-c2cc([C@H]3CN4CC[C@H]3C[C@@H]4CNCc3cccc(C#N)c3)n(C)n2)cc1 | i
CN1CCN(Cc2ccc(F)c(Br)c2)CC1 | i
Nc1nc(CNC2CCC3(CCNCC3)CC2)cs1 | i
COc1ccccc1N1CCN(C[C@H]2CN3CC[C@H]2C[C@@H]3CNC(=S)NCc2ccco2)CC1 | i
OC1CCN(Cc2cccnc2)CC1 | i
CCOC(=O)c1c(C)n(C2CCCCC2)c2ccc(O)cc12 | i
O=C(Nc1ccccc1)[C@H]1CN2CC[C@H]1C[C@@H]2Cn1cc(-c2cccc(O)c2)nn1 | i
COc1ccc(Br)cc1C1N(c2ccccn2)C(=O)C2CCCN21 (configuration not stated) | i
